Data taken from PubChem BioAssay AID651814 (National Center for Advancing Translational Sciences (NCATS), 2012).
Among all 2,100 compounds or so, about 590 (28%) were called active. About 42% were inconclusive and are not listed. The call rests on the fitted dose curve; in most records, active means well fitted inhibition curve with a large enough effect; inconclusive means small, poorly fitted or top-dose-only effect; inactive means flat fitted curve, though single readings scatter. The list shows a part of the results.

These compounds were tested against DNA dC->dU-editing enzyme APOBEC-3F (Homo sapiens) (UniProt Q8IUX4) (assay: qHTS for inhibitors of Vif-A3F interactions: Cherry picks). Settings: HeLa A3F-eYFP + Vif (tagged APOBEC3F with the HIV-1 protein that degrades it), eYFP fluorescence, 24 h.
Summary of the method: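 Read-out: yellow fluorescence (ex 488 nm, em 500-530 nm) by laser-scanning cytometer after 24 h compound exposure, several concentrations, at 37 deg C. Cells: HeLa line stably co-expressing Vif and C-terminally eYFP-tagged A3F; MG132 served as positive control.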
Further: nearly all actives have a fitted effect of over 70% in size.
Potency means the concentration at half of the fitted maximal effect.
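Wherever Max response is given: % of control where 0% means no effect; active compounds raise eYFP fluorescence by blocking Vif-driven A3F loss.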

DNA dC->dU-editing enzyme APOBEC-3F (Homo sapiens), sequence (Q8IUX4 whole entry, looked up): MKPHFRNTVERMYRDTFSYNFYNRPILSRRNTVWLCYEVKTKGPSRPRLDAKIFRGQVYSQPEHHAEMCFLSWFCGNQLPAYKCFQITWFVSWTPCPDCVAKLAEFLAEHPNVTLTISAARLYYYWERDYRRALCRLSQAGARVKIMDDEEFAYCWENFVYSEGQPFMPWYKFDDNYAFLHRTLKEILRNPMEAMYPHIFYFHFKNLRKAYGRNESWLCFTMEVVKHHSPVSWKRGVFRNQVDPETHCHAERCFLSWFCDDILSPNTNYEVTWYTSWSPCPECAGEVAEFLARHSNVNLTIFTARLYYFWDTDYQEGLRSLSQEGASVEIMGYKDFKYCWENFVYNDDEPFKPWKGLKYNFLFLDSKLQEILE

Max response, inactive:
c1ccc(Nc2nc(-c3ccccn3)cs2)cc1 -4.92%
CSc1ccccc1NC(=O)COC(=O)/C=C/c1ccco1 -23.1%
COc1cc(C(=O)OCC(=O)Nc2ccc(N3CCOCC3)cc2)ccc1OCC(C)C 1.41%
O=C(NN=Cc1c(O)ccc2ccccc12)c1ccc2c(c1)OCO2 -14.5%
Cc1ccc(NC(=S)N/N=C2\CCCCC2C)cc1 (stereo unspecified) 0.346%
COc1ccc(C(=O)C(C)[n+]2ccc(C)c3ccccc32)cc1[N+](=O)[O-] (stereo unspecified) 1.15%
Cc1c(NC(=O)c2csc3c2CCCC3)c(=O)n(-c2ccccc2)n1C 0.352%
CC1Sc2ccc(C(=O)NCc3ccccn3)cc2NC1=O (stereo unspecified) -4.69%
CCC(=O)OCc1cnc(C)c2oc(=O)c(C(=O)Nc3ccccc3C(F)(F)F)cc12 -0.08%
N#CC1=C(S)N(c2ccc(F)cc2)C2(CCCCC2)NC1=O 2.73%
COc1cccc(NC(=O)c2oc3ccc(S(=O)(=O)N4CCC5(CC4)OCCO5)cc3c2C)c1 -28.1%
Cn1c(=O)c2c(nc(NC3CCCC3)n2C)n(C)c1=O -0.225%
COC(=O)c1sc2nc(CSc3ccc(Br)cc3)[nH]c(=O)c2c1C -22%
CCOC(=O)c1c(CN(CC)CC)n(-c2ccccc2)c2ccc(O)cc12 0.203%
COc1ccc(-c2csc(-c3ccc(O)cc3)n2)cc1 -24.3%
O=C1/C(=C\c2ccc(O)cc2)SC(=S)N1Cc1ccccc1 -2.14%
CCN(CC)c1ccc(/C=N/NC(=S)NC)c(O)c1 -6.91%
CCC(=C/c1sc2ccc3ccccc3c2[n+]1C)/C=C1\Sc2ccc3ccccc3c2N1C -0.328%
S=C(Nc1ccccc1)N1CCn2c1nc1ccccc12 -7.52%
O=C(Nc1nc(NC(=O)c2ccco2)n(-c2ccccc2)n1)c1ccccc1 -10.5%
CC(C)CCNC(=O)c1ccc2c(c1)NC(=O)C(CS(=O)(=O)Cc1cccc(Br)c1)N2 (stereo unspecified) 0.102%
COc1cccc(Sc2ccccc2/C=N/NC(N)=O)c1 -25.5%
Cc1ccc2nc(C)c(C(=O)NN=C3CCCCCC3)n2c1 -15.2%
COc1ccc(/C=C2\Oc3cc(OC(=O)N4CCOCC4)ccc3C2=O)c(OC)c1 -13.8%
COc1ccc(C(=O)NC(=S)NCc2cccnc2)cc1Cl -3.18%
COC(=O)c1c(-c2cccnc2)csc1NC(=O)c1ccc2c(c1)OCO2 -11.9%
Cc1ccc(S(=O)(=O)Nc2cc(Cl)c(O)c3ncccc23)cc1 -26.9%
COc1ccccc1C(=O)NC(=S)Nc1ccc(NC(=O)c2ccco2)cc1 -12.8%
N#CC(C(=S)Nc1ccccc1)c1nc2ccccc2[nH]1 (stereo unspecified) -16.9%
Cc1ccc(S(=O)(=O)N2CCCCC2)cc1NC(=O)Cn1ncc(Cl)c(Cl)c1=O -13.3%
COc1ccc2oc(-c3ccccc3[N+](=O)[O-])cc(=O)c2c1 -28%
COc1cccc(/C=N/n2c(C3CCCCC3)n[nH]c2=S)c1O 2.43%
CC[n+]1ccc(/C=C2\Sc3ccccc3N2CCCS(=O)(=O)[O-])c2ccccc21 -17.2%
Cc1cccc(C)c1NC(=S)NC(C)CCc1ccccc1 (stereo unspecified) 1.36%
O=[N+]([O-])c1cc(O)c2ncccc2c1 -7.28%
O=S(=O)(Nc1nc2ccccc2nc1N1CCc2ccccc2C1)c1ccc(Br)cc1 -17%
Cc1cccc(-n2c(N)c(-c3nc4ccccc4n3C)c3nc4ccccc4nc32)c1 -0.799%
CC(=O)c1c(C)[nH]c(C(=O)Nc2ccc(Cl)cc2F)c1C -17.7%
COc1ccccc1NC(=O)Cc1ccc(-c2ccccc2)cc1 3.04%
Cc1nc2ccc(NC(=O)c3cc(S(=O)(=O)N(C)c4ccccc4)ccc3Cl)cc2s1 -11.3%
COc1ccc2nc3sc(C(=O)Nc4cc(Cl)c(OC)cc4OC)cc3cc2c1 -28.2%
Cc1ccc2[nH]c3c(c2c1)CCCC3NC(=O)CCl (stereo unspecified) -15.6%
CC(C)c1ccc(C(=O)NCCCNC(=O)c2cnccn2)cc1 1.42%
Cc1cccc(N=C2NC(=O)/C(=C/c3cccn3C)S2)c1 -9.23%
Cc1ccc(N=Cc2c(O)n(-c3nccs3)c(=O)c3ccccc23)c(C)c1 -4.13%
Cn1cc(/C=C2\SC(=O)N(c3ccccc3)C2=O)c2ccccc21 -28.8%
Clc1ccccc1Cn1c(/C=C/c2ccco2)nc2ccccc21 -8.9%
Cc1c(C(=O)Nc2ccc(C(C)C)cc2)sc2nc3n(c(=O)c12)CCC3 -1.94%
CCC(C)Sc1cc(-c2nc3ccccn3c2NC2CCCCC2)ccc1OC (stereo unspecified) -11.6%
Cc1nc(-c2ccc(Cl)cc2)sc1C(=O)NN -25%
N#Cc1c(NC(=O)/C=C/C(=O)O)sc2c1CCN(Cc1ccccc1)C2 -10.7%
CNCC(O)Cn1c2c(c3ccccc31)CCCC2 (stereo unspecified) 1.63%
CCCC(=O)NC(c1ccc(OC)cc1)c1c(O)ccc2ccccc12 (stereo unspecified) -21%
C=CCN1C=CC(=C/C=C(/C#N)C(=O)OCC)C=C1 -21.4%
COc1ccccc1CCC(=O)Nc1ccc2c(c1)c(=O)n(C)n2Cc1ccc(F)cc1 -22.3%
COc1ccc(C(=O)c2cc([N+](=O)[O-])ccc2N2CCCC2)cc1 -19.8%
C=CCN1C(=O)/C(=C/c2ccc(O)c(OC)c2)S/C1=N/c1nccs1 -0.164%

Potency, active:
Cc1nc2c3cc(F)ccc3n(Cc3ccccc3)c2s1 4.98 µM
COc1ccc(N=Cc2oc3ccc4ccccc4c3c2O)cc1 5.17 µM
Cc1ccc(N=C2NC(=O)/C(=C/c3cccn3C)S2)cc1 9.94 µM
Nc1c(C(=O)N/N=C/c2ccc(F)cc2)oc2nc(-c3ccccc3)cc(-c3ccco3)c12 7.9 µM
COc1ccc2c(n1)Sc1nc3ccccc3nc1N2 4.11 µM
O=C(O)c1cccc(-c2ccc(/C=N/Nc3ccc([N+](=O)[O-])cc3)o2)c1 18.4 µM
CCCCCCNc1ccc(/C=C/c2ccnc3ccccc23)cc1 18.4 µM
COc1cccc2nccc(/C=C/c3ccc(N(C)C)cc3)c12 20.6 µM
O=C(NC1CC1)c1cccc2c1C(=O)c1ccc(N3CCC(Cc4ccccc4)CC3)cc1S2(=O)=O 20.6 µM
Cn1cccc1/C=C1\CC(C(C)(C)C)C/C(=C\c2cccn2C)C1=O (stereo unspecified) 4.11 µM
Cc1ccc(Nc2nc(Cl)c(C=O)s2)cc1Cl 23.1 µM
N#CCSc1ccccc1NC(=O)CN1C(=O)C2CC=CCC2C1=O (stereo unspecified) 14 µM
Cc1ccc(SC2=C(Sc3ccc(C)cc3)C(=O)c3ccccc3C2=O)cc1 20.6 µM
CCCCN(CCCC)c1ccc(/C=C/c2ccnc3ccccc23)cc1 20.6 µM
N#C/C(=C\c1cccc(O)c1)c1nc2ccccc2o1 3.53 µM
CCn1c(O)c(/C=N/N=C/c2ccc(OC)cc2)c2cc(C3=NNC(=O)CC3)ccc21 6.51 µM
Fc1ccc(CNc2nc3ccccc3n3nnnc23)cc1 23.1 µM
C=CCN1C=CC(=CC=C(C#N)C#N)C=C1 11.2 µM
CCN1/C(=C\C=C(C(C)=O)C(C)=O)Sc2ccccc21 18.4 µM
CN1/C(=C\C=C(/C#N)C(=O)Nc2ccc(Cl)cc2)C(C)(C)c2ccccc21 3.14 µM
CN(C)c1ccc(C=C2SC(=S)NC2=O)cc1 17.7 µM
Cc1ccc2nc3sc(C(=O)N4CCCc5ccccc54)c(N)c3cc2c1 14 µM
CC(=O)N/N=C/c1cc(C(C)(C)C)cc(/C=N/NC(C)=O)c1O 23.1 µM
CN(C)C=Nc1c(Br)cc(Br)c2nonc12 14.6 µM
Cc1cc(C)c2cc3c(N)c(C(=O)Nc4c(C)[nH]c(=O)[nH]c4=O)sc3nc2c1 13 µM
CCOC(=O)c1cc(-c2ccccc2)sc1NC(=S)Nc1cc(C)ccn1 8.2 µM
Cc1[nH]c2ccccc2c1/C=C/C(=O)c1ccccc1 20.6 µM
N#Cc1c(-c2ccc(F)cc2)c(-c2ccc(F)cc2)nn(CCO)c1=O 7.04 µM
O=C(Nc1ccccc1-c1nc2ccccc2[nH]1)c1ccc(N2C(=O)CCC2=O)cc1 18.4 µM
COc1ccc(C(=O)c2sc3nc4c(c(C(F)(F)F)c3c2N)CN(C(C)=O)CC4)cc1OC 23.1 µM
Cc1cccc2cc3c(N)c(C(=O)N4CCOCC4)sc3nc12 7.31 µM
COc1ccc(/C=C2/CSC/C(=C/c3ccc(OC)c(OC)c3)C2=O)cc1OC 5.59 µM
Cc1ccc2[nH]c(C)c(/C=C/c3cc[n+](C)cc3)c2c1 0.994 µM
CCOc1cc(/C=C2\N=C(SC(C)C(N)=O)N(c3ccc(OC(F)F)cc3)C2=O)ccc1O (stereo unspecified) 15.8 µM
CCCN1C(=O)S/C(=C/c2ccc(N3CCOCC3)o2)C1=O 2.8 µM
CC(=O)c1cccc(NC(=O)/C=C/c2ccc([N+](=O)[O-])s2)c1 5.17 µM
Cn1cc(/C=C/c2ccnc3ccccc23)c2ccccc21 23.1 µM
Cc1ccc2nc(/C(C#N)=C/c3ccc(-c4cccc(Cl)c4)o3)[nH]c2c1 4.61 µM
CCN(CC)c1ccc2cc(-c3nc(-c4ccccc4)no3)c(=O)oc2c1 3.66 µM
